ALDH1A1 block: qHTS Assay for Inhibitors of Aldehyde Dehydrogenase 1 (ALDH1A1). Aldehyde dehydrogenase 1A1 (Homo sapiens), P00352. Purified ALDH1A1, NADH fluorescence, propionaldehyde substrate. actives 7.3% (n = 220,000). Potency, µM (series often up to 75.3 µM), for the others: top-dose activity, negative = inhibition, most hits filed as inhibitors; active = well fitted inhibition curve with a large enough effect, not every such curve was filed as active; inconclusive = small, poorly fitted or top-dose-only effect, or another doubt; inactive = no such curve, though single readings can be large or run the other way;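 also: potency is read from the fitted curve at half-maximal effect; plate controls were no enzyme wells and a reference inhibitor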
HttQ103 aggreg: qHTS Multiplex Assay to Identify Dual Action Probes in a Cell Model of Huntington: Aggregate Formation (GFP); AID 1688, 2009; PC12 HttQ103-GFP aggregates, Acumen cytometry, 40 h; actives 1.1% (n = 220,000); Potency, µM (highest dose often 46.1 µM), for inactives: top-dose activity change, negative = inhibition, most hits filed as inhibitors; also: potency is read from the fitted curve at half-maximal effect; % is scaled to controls: 0 for no effect and ±100 for the full control effect; nearly all actives have a fitted effect of over 60% in size
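PC12 cells stably carrying ecdysone-inducible HTT exon 1 Q103–GFP were induced with tebufenozide (100 nM final) and treated with library compounds in titration. GFP aggregates in lysates were counted by laser scanning cytometry.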
HPGD block: qHTS Assay for Inhibitors of HPGD (15-Hydroxyprostaglandin Dehydrogenase); 15-hydroxyprostaglandin dehydrogenase [NAD(+)] (Homo sapiens), P15428; actives 4.3% (n = 150,000); purified HPGD, NADH fluorescence kinetic, PGE2 substrate; Potency, µM, for inactives: at the top dose activity change, negative = inhibition, most hits filed as inhibitors; active = well fitted inhibition curve with a large enough effect, not every such curve was filed as active; inconclusive = small, poorly fitted or top-dose-only effect, or another doubt; inactive = no such curve, though single readings can be large or run the other way; also: potency is read from the fitted curve at half-maximal effect; % is scaled to controls: 0 for no effect and ±100 for the full control effect
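20 nM HPGD preincubated 15 min at room temperature with compound in 50 mM Tris-HCl pH 8, 0.01% Tween 20. Started with 1 mM NAD+ and 30 uM prostaglandin E2; NADH fluorescence (360/450 nm) read 5 times over 30-s intervals, last minus first.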
PNC inhibitor: High Content Assay for Compounds that inhibit the Assembly of the Perinucleolar Compartment | activity change (PNC), negative = inhibition, % at 10 µM | actives 3.1% (n = 140,000) | PC3M PTB-GFP, PNC prevalence imaging, 16 h; active compounds read low | AID 2417, 2010;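 active = readout at or below -70, meaning at least 70% loss of cells showing the perinucleolar compartment, a nuclear body marking cancer cells; inconclusive = readout between -30 and a set limit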;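 also: plate controls were DMSO wells for no effect and camptothecin positive control wells for full effect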
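PC3M cells stably expressing PTB-GFP, 750–1000 cells/well, treated 16 h at 37 °C with compound (23 nl of library stock), in duplicate. After paraformaldehyde fixation and Hoechst stain, imaged at 20x; PNC prevalence scored by image analysis.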
HTT cytoprotect: qHTS Multiplex Assay to Identify Dual Action Probes in a Cell Model of Huntington: Cytoprotection (ATP). PC12 HTT-Q103 induced, cytoprotection, ATP luminescence, 40 h. actives 0.14% (n = 230,000). Potency, µM (series often up to 56.4 µM), for inactives: cytoprotection (ATP increase), usual class: activators. AID 1471, 2008; also: potency is read from the fitted curve at half-maximal effect; % of control where 0% means no effect; nearly all actives have a fitted effect of over 45% in size
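Readout: ATPlite luminescence (ATP level). Model: stable PC12, inducible Htt exon1 Q103-GFP. Inducer: tebufenozide, 100 nM final. Compounds: dose series. No G418 in medium.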
CBFb-RUNX1 inh: qHTS Assay for Compounds Blocking the Interaction Between CBF-beta and RUNX1 for the Treatment of Acute Myeloid Leukemia; Runt-related transcription factor 1 (Homo sapiens) + Core-binding factor subunit beta …; AlphaScreen CBFb-His/RUNX1-biotin binding, biochemical; Potency, µM (series often up to 59.8 µM), inactives show at the top dose activity, negative = inhibition, actives largely listed as inhibitors; 230,000 tested, under 10 active; AID 1477, 2009; also: % of control where 0% means no effect
Target sequence (Q01196 whole entry, looked up): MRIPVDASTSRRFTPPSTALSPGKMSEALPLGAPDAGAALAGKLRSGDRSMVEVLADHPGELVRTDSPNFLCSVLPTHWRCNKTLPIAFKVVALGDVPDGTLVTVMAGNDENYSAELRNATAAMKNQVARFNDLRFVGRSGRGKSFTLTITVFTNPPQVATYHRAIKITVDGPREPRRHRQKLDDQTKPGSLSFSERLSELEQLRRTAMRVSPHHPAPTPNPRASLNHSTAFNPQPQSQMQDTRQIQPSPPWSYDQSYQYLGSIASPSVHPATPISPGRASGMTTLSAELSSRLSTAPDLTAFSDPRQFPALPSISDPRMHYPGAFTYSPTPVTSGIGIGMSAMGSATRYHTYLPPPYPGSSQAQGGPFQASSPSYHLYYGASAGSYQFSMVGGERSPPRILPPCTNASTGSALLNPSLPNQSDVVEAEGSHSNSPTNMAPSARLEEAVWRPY
Target sequence (Q13951 whole entry, looked up): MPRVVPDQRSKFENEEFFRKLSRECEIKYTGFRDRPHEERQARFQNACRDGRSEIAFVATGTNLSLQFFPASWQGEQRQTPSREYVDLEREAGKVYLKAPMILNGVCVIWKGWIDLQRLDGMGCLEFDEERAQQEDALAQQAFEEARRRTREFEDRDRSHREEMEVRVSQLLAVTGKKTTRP
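Interaction loss through any mechanism counts as activity. Pre-formed complex of His-CBF-beta and biotin-RUNX1 (30 nM apiece) is incubated with compound 15 min, then with 50 ng nickel and 50 ng streptavidin beads for 90 min before AlphaScreen detection.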
Starred values were filed as active, the others as inactive; u = inconclusive; x = no result given; ! = a repeat was not active; [ ] = another dose, or the depositor's remark. The list is not random: actives were taken first. Their share in the collection is about 11%. Unless noted, calls follow the shape of the dose curve; as a rule, active = well fitted curve in the direction sought with a large enough effect; inconclusive = small, poorly fitted or top-dose-only effect, or another doubt; inactive = no such curve, though single readings can be large; an effect the other way counts as inactive or inconclusive.

SMILES | ALDH1A1 block | HttQ103 aggreg | HPGD block | PNC inhibitor | HTT cytoprotect | CBFb-RUNX1 inh
c1ccc(Cn2nnnc2CN2CCN(Cc3ccc4c(c3)OCO4)CC2)cc1 | 20µM* | 0.9% | x | -17.8 | -2.8% | -2.9%
Cc1cc(-c2ccccc2)nc2cc(C(=O)N(Cc3ccccc3)Cc3ccccc3)nn12 | u | 12.6µM* | u | -15.3 | 15.1%[10 µM] | u
O=C(CN1CCOCC1)Nc1ccc(S(=O)(=O)NC2CCCCC2)cc1 | u | -26.3% | u | u | -15.1% | 7.6%
CCCCN(CC)CCCNC(=S)Nc1ccc2nc(N3CCN(C)CC3)cc(C)c2c1 | -3.2% | 28.2µM* | x | x | -9.0% | 0.9%
CCOC(=O)c1c(-c2ccc(OC)cc2)csc1/N=C/C1=C(O)CCCC1=O | 2.24µM* | u | -6.6% | u | x | 5.5%
CCN(CC)CCNC(=O)c1cc(Br)c(N)cc1OC | 5.4% | 2.7% | -6.5% | x | -65.9% | -0.3%
O=[N+]([O-])c1cc(CN2CCN(c3cccc(C(F)(F)F)c3)CC2)c2cccnc2c1O | 17.8µM* | 8.91µM* | x | x | -138.2% | u
O=[N+]([O-])c1ccc(CSc2ncnc3c2ncn3[C@@H]2O[C@H](CO)[C@H](O)[C@H]2O)cc1 | -5.0% | x | -6.0% | x | x | 12.3%
COc1ccc(-c2nc3c(c4c2C[C@H](c2ccccc2)OC4)CN(C(=O)Cc2cccs2)CC3)c(C)c1 | 3.98µM* | x | -4.2% | x | -8.2%[10 µM] | -2.3%[13.1 µM]
COc1ccc(-n2c(Cc3cccn3C)nnc2SCC(=O)Nc2ccc3c(c2)OCCO3)cc1 | 1µM* | -9.4% | -18.8% | 17.0 | -19.8% | -3.9%
CCC(=O)N(CC)C1=C(O)c2ccccc2C(=O)C1=O | 22.4µM* | -5.2% | 12.6µM* | u | -44.1% | -3.5%
CCN1CCN(C(=O)c2ccc3c(c2)S(=O)(=O)c2ccccc2C3=O)CC1 | 7.94µM* | 2.4% | x | x | -40.3% | 2.5%
COc1cccc(C(=O)N2CCN(Cc3cn[nH]c3-c3ccc(F)cc3F)CC2)c1 | u | u | x | x | -19.9% | -1.7%
CCOC(=O)Cc1csc(NC(=O)CS(=O)(=O)Cc2ccccc2)n1 | -6.1% | -25.6% | -1.0% | u | -7.9%[0.074 µM] | 6.4%
CC1CCc2cc(F)ccc2N1C(=O)CCl (centres undefined) | 0.141µM* | u | x | x | 2.9% | -8.0%
Cc1ccc(C(c2nnnn2CC2CCCO2)N2CCN(Cc3ccccc3)CC2)cc1 (centres undefined) | u | 4.0%[9.22 µM] | x | x | 17.6%[10 µM] | -11.2%
CC1(C)[C@@H](CC(=O)O)CCC[C@@H]1CC(=O)O | 1.5%[13.5 µM] | x | -1.7% | x | -12.4%[10 µM] | x
O=C(O)/C(=C\c1ccccc1)Cc1ccccc1 | -1.5%[13.5 µM] | x | -5.5% | x | -18.4%[10 µM] | x
C=C(C)COc1ccc2c(c1)CCC1C2CC[C@]2(C)C(=O)/C(=N/O)CC12 (some centres undefined) | 7.5%[13.5 µM] | x | 2.0% | x | -20.0%[10 µM] | x
O=C(Nc1ccccc1)C12CC1/C(=N\O)c1ccccc1O2 (centres undefined) | u | x | x | x | -45.7% | 4.8%
O=C(CN1CCOCC1)Nc1nc2ccc(Br)cc2s1 | 12.6µM* | u | -22.1% | u | 6.3% | 0.5%
CO[C@@H]1COC(=O)[C@@H](CCSC)NC(=O)C/C=C\[C@@H](C)COC(=O)[C@H](C)NC(=O)C/C=C\[C@H]1C | 2.9%[13.5 µM] | x | x | x | -21.5%[10 µM] | -1.4%[13.1 µM]
CCCCCCOC(=O)C1(O)CC2OC1(C)n1c3ccccc3c3c4c(c5c6ccccc6n2c5c31)C(=O)NC4 (centres undefined) | -3.1% | x | -11.7% | x | -43.4% | 1.9%
O=C(NCc1ccccc1)c1ccc(S(=O)(=O)N2CCCC2)cc1 | u | 6.9% | 3.3% | u | -0.6% | -2.5%
O=C(C1=NN[C@@H]2C(=O)N(c3ccccc3C(F)(F)F)C(=O)[C@H]12)c1ccc2ccccc2n1 | 7.7% | -20.5% | -8.1% | -23.7 | -1.6%[10 µM] | 1.0%
SMILES | ALDH1A1 block | HttQ103 aggreg | HPGD block | PNC inhibitor | HTT cytoprotect | CBFb-RUNX1 inh
Cc1ccc(NC(=O)CCC(=O)NNC(=O)c2ccccc2[N+](=O)[O-])c(C)c1 | 11.2% | 11.6% | x | x | x | 4.1%
CCOC(=O)c1ccc(N2C(=O)CC(N3CCC(Nc4ccc(F)cc4)CC3)C2=O)cc1 (centres undefined) | 3.16µM* | -13.4% | -14.7% | 23.8 | -17.0% | -0.9%
C#CCNC(=O)C1=C[C@H](c2ccc(C(F)(F)F)cc2)C[C@H](OCCCCO)O1 | -3.4% | 11.0%[9.22 µM] | x | x | -5.5%[10 µM] | 17.7%
O=C(NC1CCCC1)c1cc(-c2cccs2)on1 | u | 4.5% | 12.6µM* | -17.9 | -23.8% | 6.3%
Cc1ccc(C(=O)c2nc3c(n2O)CCCC3)cc1 | 5.8% | -6.1% | -20.1% | 9.8 | 4.1%[10 µM] | -27.2%
CCCCN1C(=O)Nc2ccccc2S1=O (centres undefined) | -7.3% | 16.9% | 15.8µM* | -87.4* | x | -6.1%
CN(C)Cc1ccccc1-c1nccc(NCc2cccs2)n1 | 7.7% | x | 2.4% | x | 8.7% | x
Cc1ccc(Nc2nc(C3CC3)cs2)cc1 | u | 17.2% | -15.8% | -119.3* | 6.2%[10 µM] | -5.2%
Cc1cc(NC(=O)c2cc(-c3ccccn3)nc3ccccc23)no1 | -8.2% | 6.6% | -3.9% | -2.7 | -20.3%[0.074 µM] | -4.1%

Screens from PubChem BioAssay.
